# An excerpt weighted towards active compounds, which were near 3.5% of everything screened.
# mHTT-CaM PPI inh: inhibitors of human mutant huntingtin-calmodulin interaction; 190,000 tested, 3.6% active; AlphaScreen His-mHTT/GST-CaM binding, luminescence; inhibition, % at 15 µM; AID 1671202;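 also: 0% = both proteins with DMSO and 100% = one protein alone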
# Target sequence (P42858 whole entry, looked up, stated change not applied): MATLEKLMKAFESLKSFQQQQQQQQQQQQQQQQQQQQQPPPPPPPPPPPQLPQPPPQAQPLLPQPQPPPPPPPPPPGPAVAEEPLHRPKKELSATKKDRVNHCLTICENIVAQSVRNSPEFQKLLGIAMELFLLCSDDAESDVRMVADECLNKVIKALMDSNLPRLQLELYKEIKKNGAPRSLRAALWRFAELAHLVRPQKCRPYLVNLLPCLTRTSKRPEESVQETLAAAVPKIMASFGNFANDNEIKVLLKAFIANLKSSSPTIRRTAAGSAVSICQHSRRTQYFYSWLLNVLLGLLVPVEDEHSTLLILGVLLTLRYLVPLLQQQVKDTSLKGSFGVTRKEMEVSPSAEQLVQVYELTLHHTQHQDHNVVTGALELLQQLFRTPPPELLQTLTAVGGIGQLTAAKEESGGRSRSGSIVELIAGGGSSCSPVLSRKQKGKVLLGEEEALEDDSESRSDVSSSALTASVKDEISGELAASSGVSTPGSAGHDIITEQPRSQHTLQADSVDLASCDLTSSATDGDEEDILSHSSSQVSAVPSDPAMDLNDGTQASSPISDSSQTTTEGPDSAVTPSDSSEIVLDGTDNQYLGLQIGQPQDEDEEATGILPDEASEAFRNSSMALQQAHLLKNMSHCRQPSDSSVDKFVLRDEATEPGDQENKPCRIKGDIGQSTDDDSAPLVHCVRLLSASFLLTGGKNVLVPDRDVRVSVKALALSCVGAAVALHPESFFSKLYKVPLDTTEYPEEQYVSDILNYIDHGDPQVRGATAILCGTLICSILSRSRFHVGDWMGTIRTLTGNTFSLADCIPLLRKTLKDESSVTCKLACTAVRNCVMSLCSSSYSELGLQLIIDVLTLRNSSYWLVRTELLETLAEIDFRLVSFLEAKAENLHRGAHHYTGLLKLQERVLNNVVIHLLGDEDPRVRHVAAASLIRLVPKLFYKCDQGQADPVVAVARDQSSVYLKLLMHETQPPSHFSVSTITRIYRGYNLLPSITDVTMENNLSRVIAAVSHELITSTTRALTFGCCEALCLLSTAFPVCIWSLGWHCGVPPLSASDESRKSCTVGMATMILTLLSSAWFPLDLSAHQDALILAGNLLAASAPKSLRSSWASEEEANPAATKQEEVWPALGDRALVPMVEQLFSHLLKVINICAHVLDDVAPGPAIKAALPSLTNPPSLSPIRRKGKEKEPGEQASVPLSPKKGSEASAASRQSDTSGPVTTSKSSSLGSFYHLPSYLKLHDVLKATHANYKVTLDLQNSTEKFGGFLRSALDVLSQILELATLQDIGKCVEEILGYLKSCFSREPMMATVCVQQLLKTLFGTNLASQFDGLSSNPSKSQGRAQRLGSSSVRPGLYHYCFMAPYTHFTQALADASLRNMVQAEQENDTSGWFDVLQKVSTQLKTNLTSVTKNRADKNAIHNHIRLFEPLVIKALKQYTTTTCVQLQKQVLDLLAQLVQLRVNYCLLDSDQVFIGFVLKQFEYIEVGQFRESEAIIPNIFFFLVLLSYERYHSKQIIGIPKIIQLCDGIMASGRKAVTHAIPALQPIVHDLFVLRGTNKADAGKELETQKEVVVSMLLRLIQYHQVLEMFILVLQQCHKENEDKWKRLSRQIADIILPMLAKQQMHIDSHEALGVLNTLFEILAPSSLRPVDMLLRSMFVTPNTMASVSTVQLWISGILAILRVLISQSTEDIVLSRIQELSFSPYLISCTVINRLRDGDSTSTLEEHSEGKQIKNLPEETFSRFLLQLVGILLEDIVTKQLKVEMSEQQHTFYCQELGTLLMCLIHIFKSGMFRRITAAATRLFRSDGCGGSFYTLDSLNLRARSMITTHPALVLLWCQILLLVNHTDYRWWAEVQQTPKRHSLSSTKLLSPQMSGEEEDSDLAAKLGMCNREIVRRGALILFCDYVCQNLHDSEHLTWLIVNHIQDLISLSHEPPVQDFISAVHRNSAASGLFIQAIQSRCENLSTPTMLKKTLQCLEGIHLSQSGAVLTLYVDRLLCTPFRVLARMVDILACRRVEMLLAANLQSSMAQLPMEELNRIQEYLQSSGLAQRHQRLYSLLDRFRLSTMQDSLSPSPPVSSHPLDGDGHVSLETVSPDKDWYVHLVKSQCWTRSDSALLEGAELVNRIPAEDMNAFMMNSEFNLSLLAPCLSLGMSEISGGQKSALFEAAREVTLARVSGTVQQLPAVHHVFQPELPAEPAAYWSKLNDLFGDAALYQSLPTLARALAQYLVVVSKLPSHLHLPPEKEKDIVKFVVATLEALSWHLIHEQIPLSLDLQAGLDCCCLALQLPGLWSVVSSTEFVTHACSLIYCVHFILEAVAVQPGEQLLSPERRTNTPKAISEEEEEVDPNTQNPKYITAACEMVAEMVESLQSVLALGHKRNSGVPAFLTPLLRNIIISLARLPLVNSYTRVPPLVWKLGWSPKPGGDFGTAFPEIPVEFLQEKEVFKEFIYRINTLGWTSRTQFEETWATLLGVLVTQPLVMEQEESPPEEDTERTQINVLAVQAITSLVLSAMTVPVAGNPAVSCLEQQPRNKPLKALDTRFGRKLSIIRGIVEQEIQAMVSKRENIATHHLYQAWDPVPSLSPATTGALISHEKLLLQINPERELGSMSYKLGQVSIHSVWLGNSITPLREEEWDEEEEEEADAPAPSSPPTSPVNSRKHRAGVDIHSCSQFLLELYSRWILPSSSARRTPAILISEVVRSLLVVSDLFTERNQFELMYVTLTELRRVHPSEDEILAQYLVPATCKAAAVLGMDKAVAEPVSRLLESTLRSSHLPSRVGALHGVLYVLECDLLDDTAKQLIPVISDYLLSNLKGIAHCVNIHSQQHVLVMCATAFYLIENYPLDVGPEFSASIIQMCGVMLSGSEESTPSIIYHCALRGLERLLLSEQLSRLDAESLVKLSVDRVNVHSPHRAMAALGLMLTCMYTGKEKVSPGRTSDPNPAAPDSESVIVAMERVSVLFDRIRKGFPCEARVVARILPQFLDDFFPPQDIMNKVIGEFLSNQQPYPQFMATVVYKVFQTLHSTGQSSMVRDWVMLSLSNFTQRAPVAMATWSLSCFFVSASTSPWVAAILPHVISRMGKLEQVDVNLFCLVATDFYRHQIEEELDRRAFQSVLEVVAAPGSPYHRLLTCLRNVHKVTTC
# Pf apPOL block: Pf-apPOL DNA polymerase inhibition. Recombinant Pf-apPOL, molecular beacon fluorescence, 1.5 h. inhibition, % at 10 µM. 210,000 tested, 0.25% active
# Active calls of the source: *; . = not tested or not shown. Rule as the data show it: active = inhibition above about 50%; inactive = the rest.
SMILES,mHTT-CaM PPI inh,Pf apPOL block
COc1ccc(Br)cc1/C=C1\C(=O)Nc2ccc(Br)cc21,5,-37
O=C(CSCc1ccccc1)Nc1nnc(-c2ccc(OC(F)(F)F)cc2)o1,-14,-31
COc1ccc(OC)c(S(=O)(=O)n2cc([N+](=O)[O-])cn2)c1,100*,-11
COc1ccc(NC(=O)C2=C(C)NC(=O)NC2c2cccs2)c(OC)c1 (stereo unspecified),2,0
O=C(Nc1ccc2c(c1)COCO2)c1cc2ccccc2oc1=O,.,-3
O=[N+]([O-])c1ccc(C2Nc3ccc(Cl)cc3C(c3ccccc3)O2)cc1 (stereo unspecified),82*,-5
O=C(NCCOc1ccc2nnc(-c3ccc(F)cc3)n2n1)c1cc(-c2ccco2)[nH]n1,-6,64*
CSc1nc(-c2ccccc2)cn1-c1ccccc1F,18,-1
Cc1ccc(C(=O)N2CCN(C(=O)c3ccccc3)C2c2ccc(N(C)C)cc2)cc1 (stereo unspecified),40,6
N#CCCc1c(Br)ccc(OCc2ccccc2)c1OCc1ccccc1,.,-7
CCN(CCCNC(=O)Cc1cn(C)c2ccccc12)c1cccc(C)c1,71*,-5
Cc1c(C(=O)Nc2nnc(Cc3ccc(Cl)cc3)s2)cccc1[N+](=O)[O-],2,-1
C=CC(COCc1ccccc1)N(Cc1ccc(OC)cc1)S(=O)(=O)c1ccccc1Br (stereo unspecified),-8,-2
COc1ccccc1C=C1Oc2c(ccc3c2CN(Cc2ccccn2)CO3)C1=O,-2,-35
CC(C)Oc1cccc(C(=O)Nc2ccc(N3CCCC3)cc2)c1,99*,-7
CCc1nc(C)nc(N2CCN(C(=O)NC(C)C)CC2)c1Cc1ccccc1F,2,0
Cc1ccc(-c2nc(C(=O)NCCc3ccc(Cl)cc3)cs2)n1C,24,-3
CN1C(=O)C2(NN=C(c3ccccc3)S2)c2cc(Br)ccc21 (stereo unspecified),100*,-3
O=C(NCc1ccccc1F)c1cc2c(s1)CCN(C(=O)c1ccc(F)cc1)C2,0,-5
CC1CCCC(NC(=O)CC(C(=O)N2CCc3ccccc32)n2ccnc2)C1C (stereo unspecified),21,-6
O[C@H]1CN(Cc2cccs2)[C@@H](c2ccccc2)C[C@@H]1n1cc(C2CC2)nn1,18,-3
Cc1ccc(S(=O)(=O)Nc2nc(CC(=O)NCc3ccc4c(c3)OCO4)cs2)cc1,-4,-10
CC(C)CNC(=O)c1cnn(-c2ccc(Cl)c(Cl)c2)c1C(C)C,-5,-3
CC(=O)Oc1ccc2c(=O)c(Oc3ccccc3Br)c(C(F)(F)F)oc2c1,52*,0
CCCC1c2ccc(C)n2CCN1C(=O)Nc1cccc(Cl)c1 (stereo unspecified),28,6
SMILES,mHTT-CaM PPI inh,Pf apPOL block
O=C(NCc1ccccc1Br)C1CCCN(C(=O)c2ccccc2F)C1 (stereo unspecified),32,-16
CNC(=O)N1CCCC(c2cccc(C(=O)N3CCN(c4ccccc4Cl)CC3)c2)C1 (stereo unspecified),3,-1
COc1ccc(OCC2c3cc(OC)c(OC)cc3CCN2C(=O)c2c(F)cccc2F)cc1 (stereo unspecified),30,82*
NC(=O)c1ccc(Nc2nnc(-c3ccc(O)cc3)c3ccccc23)cc1,21,-34
Nc1c(Nc2ccc(F)cc2)c2ccccc2oc1=O,14,0
Cc1nc2cc(N3CC(C(=O)Nc4cccc(F)c4)CC3=O)ccc2o1 (stereo unspecified),5,-2
CCC(C1=C(O)CC(C)(C)CC1=O)C1C(=O)CC(C)(C)CC1=O (stereo unspecified),3,.
CCOc1ccccc1C1CC(c2ccc(F)cc2)Nc2nc(N)nn21 (stereo unspecified),72*,-2
O=C(OCc1cc(-c2ccc3c(c2)OCCO3)on1)c1cc(-c2ccco2)n[nH]1,69*,67*
O=C(/C=C/c1cn(-c2ccccc2)nc1-c1cccnc1)c1ccco1,53*,6
Cc1ccc(Cl)cc1NC(=O)C(=O)NCc1cccnc1,-9,-6
O=c1nc2n(c3cc(Cl)ccc13)Cc1ccccc1-2,4,15
Cc1ccc2[nH]cc(CCN3CC(C(=O)Nc4ccccc4C)CC3=O)c2c1 (stereo unspecified),23,3
CN1/C(=C\C(C[N+](=O)[O-])c2ccc3c(c2)OCO3)C(C)(C)c2ccccc21 (stereo unspecified),83*,-17
CCOc1nc(OCC)nc(N2CCN(c3ccc(OC)cc3)CC2)n1,24,-10
COc1ccccc1CN1COc2ccc3c(c2C1)OC(=Cc1ccncc1)C3=O,100*,-21
COc1cccc(CNC(=O)N2CCc3nc4cc(-c5ccccc5)[nH]n4c(=O)c3C2)c1,-4,0
CCS(=O)(=O)CCSc1nc(C)cc(C)n1,17,51*
O=C1OC(c2cccc(Cl)c2)=N/C1=C\c1cccs1,53*,4
Cc1cccc(-n2nc3c(c2NC(=O)/C=C/c2ccco2)CSC3)c1C,95*,-4
Cc1ccc(S(=O)(=O)N2C=Cc3ccccc3C2c2c[nH]c3ccccc23)c(C)c1 (stereo unspecified),55*,12
CCc1nc2c(n1C)CN(CC(=O)NC1CCN(Cc3ccccc3)CC1)CC2,14,-2
O=C(C1=C(O)C(=O)N(CCCN2CCOCC2)C1c1ccco1)c1ccco1 (stereo unspecified),2,.
Cc1ccc(C)n1-c1ccc(Cc2ccncc2)cc1,65*,-4
Cc1cc(C)n2nc(SCC(=O)Nc3cccc(Cl)c3)nc2n1,6,-9
SMILES,mHTT-CaM PPI inh,Pf apPOL block
COc1cc(C2C(C#N)=C(N)N(c3cccc([N+](=O)[O-])c3)C3=C2C(=O)CCC3)cc(OC)c1OC (stereo unspecified),1,85*
Cc1ccc(Nc2nc(-c3ccccn3)cs2)cc1,93*,-4
CCCC(=O)C1=C(N2CCCCC2)CC(C)(C)CC1=O,0,-1
COc1cc(C)c(CN2CCc3c([nH]c4ccccc34)C2)cc1C,100*,-7
CC(C)c1ccc(NC2OC(=O)c3ccccc32)cc1 (stereo unspecified),3,-1
Cc1ccccc1NC(=O)N1CCn2cccc2C1Cc1ccccc1 (stereo unspecified),2,2
COc1ccc(/C=C(\NC(=O)c2ccco2)C(=O)Nc2cccc(C)c2)cc1,10,-3
CCOc1ccccc1C(=O)Nc1c2c(nn1-c1ccc(C)cc1C)CSC2,23,-3
C=CCN1C(=O)C(O)(CC(=O)c2ccc(C)cc2C)c2ccccc21 (stereo unspecified),60*,-2
COc1cc2c(cc1OC)C(C)N(c1ccc(N3C(=O)CC(C)C3=O)cc1[N+](=O)[O-])CC2 (stereo unspecified),60*,-15
CC1Oc2ccccc2C=C1C=CC(=O)c1cccc(O)c1 (stereo unspecified),61*,-8
CN(C)c1cccc(C(=O)N2CCC(CCOc3ccccc3F)CC2)c1,95*,-2
Cc1c(C)c(C)c(S(=O)(=O)N2CCC(Cc3ccccc3)CC2)c(C)c1C,-27,-4

# Compound activity: PubChem, University of Kansas High Throughput Screening Laboratory
